# An excerpt weighted towards active compounds, which were near 4.1% of everything screened.
# ssDAF12 agonist: activators of S. stercoralis DAF-12 nuclear receptor. HEK293 ssDAF-12/GRIP1 lit1-tk-luc reporter, luminescence; % of 3 µM dafachronic acid response. activation, % at 6.8 µM. 370,000 tested, 1% active. AID 652126;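 active = activation above the mean over all tested compounds plus 3 SD, cut at about 0.9% in these data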;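 also: 0% = DMSO-only wells and 100% = 3 µM delta7-dafachronic acid wells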
# DAX1 inh-1: NR0B1 (DAX1) inhibition; HEK293 Gal4-DAX1 luciferase reporter, luminescence; inhibition, % at 6.75 µM; 340,000 tested, 0.99% active; AID 504766;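 active = inhibition above the mean over all tested compounds plus 3 SD, cut at about 4.2% in these data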;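 also: 0% = DAX1-transfected cells with DMSO and 100% = empty-vector control cells with DMSO; inhibition shows as a rise in luminescence from relieved DAX1 repression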
# Target sequence (P51843 207-470 limits assumed): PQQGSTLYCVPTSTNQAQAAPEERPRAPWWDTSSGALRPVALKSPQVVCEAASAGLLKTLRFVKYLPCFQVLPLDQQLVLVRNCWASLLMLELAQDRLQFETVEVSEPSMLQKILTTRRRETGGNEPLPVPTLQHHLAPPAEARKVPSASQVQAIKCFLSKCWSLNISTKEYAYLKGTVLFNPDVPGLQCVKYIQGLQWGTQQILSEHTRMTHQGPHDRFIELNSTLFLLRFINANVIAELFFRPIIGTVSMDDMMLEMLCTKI
# hgDAF-12 ag: agonists of H. glycines DAF-12 nuclear receptor. HEK293 GAL4-hgDAF12 UAS-luciferase reporter, agonist luminescence; normalized to butyrate control. activation, % at 6.8 µM. 370,000 tested, 1.8% active;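 active = activation above a cutoff set at the mean of all screened compounds plus 3 SD, cut at about 10% in these data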;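 also: 0% = DMSO wells and 100% = sodium butyrate wells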
# hcDAF-12 act: activators of H. contortus DAF-12 nuclear receptor; activation, % at 6.8 µM; HEK293 hcDAF-12 lit1-tk-luc reporter, luminescence; 0% DMSO, 100% Δ7-dafachronic acid; 370,000 tested, 1.4% active; AID 652067;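 active = activation above the mean of all tested compounds plus 3 SD, cut at about 5.5% in these data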;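 also: 100% = response to 3 µM Δ7-dafachronic acid high control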
# DAX1 inh-2: blocks DAX1 repression of SF-1 activated StAR promoter; 370,000 tested, 1.1% active; HEK293T StAR-luciferase reporter, SF-1/DAX-1 repression relief; inhibition, % at 6.8 µM; AID 652010;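 active = inhibition above the mean over all tested compounds plus 3 SD, cut at about 3.6% in these data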;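 also: 0% = DAX-1 cells with DMSO and 100% = cells lacking DAX-1 with DMSO; higher inhibition means more luminescence from relief of DAX-1 repression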
# * = called active by the depositor; x = no result shown.
SMILES,ssDAF12 agonist,DAX1 inh-1,hgDAF-12 ag,hcDAF-12 act,DAX1 inh-2
COC(=O)C[C@@H]1C[C@@H]2c3cc(NC(=O)NC4CCCCC4)ccc3O[C@@H]2[C@H](CO)O1,0,1,1,0,0
CC(C)c1c(Cl)c(O)c(-c2ccccc2)c(=O)n1-c1ccc(F)cc1,0,-1,0,5.7*,0
Cc1cc(N2Cc3ccccc3C2)ccc1C=O,0,0,13*,5,2
Cn1c(=O)c2cc(NC(=O)NCc3ccccc3)ccc2n1C/C=C/c1ccccc1,-1,x,11*,1,1
CCOc1ccc(/C=C2/Sc3ccc(C(=O)NCC4CCCO4)cc3N(C)C2=O)cc1OC (centres undefined),-2,0,-5,-4,-2
Cc1ccc(NC(=O)C2(c3ccccc3)CCOCC2)c([N+](=O)[O-])c1,0,0,-1,3,0
CCOc1cc(C(=O)NCCOC)cc(OCC)c1OCC,1.5*,0,2,2,0
COc1ccc(NC(=O)c2ccc3c(c2)n(C)c(=O)n3C)cc1,-2,6.4*,0,-2,0
CCOc1ccc(NC(=O)Nc2ccc3nsnc3c2)cc1,-1,0,8,1,0
CNC(=O)NC(=O)CSc1ccc(S(=O)(=O)N2CCOCC2)cn1,-1,0,2,-1,0
O=C(c1ccc(F)cc1)N1CCN2C(=O)c3ccccc3C12c1ccc(Cl)cc1 (centres undefined),-1,4.2*,-4,-2,0
CC(Oc1ccccc1Cl)C(=O)N(Cc1ccco1)C1CCS(=O)(=O)C1 (centres undefined),1.6*,-2,-2,-1,1
O=C(O)Cn1nc(-c2ccccc2)cc1-c1ccccc1,-1,3,2,3,0
COc1ccc(-n2c(SCC(=O)Nc3ccc4c(c3)OCCO4)nnc2-c2ccccc2)cc1,-1,x,-2,-1,-1
O=C(O)CSc1nnc2n(-c3ccccc3)c(=O)c3ccccc3n12,-1,5.4*,-3,-1,0
CCc1ccc(C2C(C(=O)O)c3ccccc3C(=O)N2C)cc1 (centres undefined),-1,1,0,0,0
COC(=O)C(Cc1c[nH]c2ccccc12)NC(=O)c1cccc(S(=O)(=O)N2CCCCC2)c1 (centres undefined),-1,0,2,2,1
CC/C(C)=N/Nc1nc(-c2cc3cccc(OC)c3oc2=O)cs1,-1,x,12*,5,2
N#Cc1ccsc1NC(=O)COC(=O)c1cc(Br)ccc1O,0,6.0*,1,4,1
CC(=O)ONC(=Nc1ccccc1)c1nonc1N,-1,5.2*,2,-1,0
CCCCN1CCS(=O)(=O)N(Cc2cn(Cc3cccc(Cl)c3)nn2)C(C(=O)OC)C1 (centres undefined),-1,x,0,-2,-1
COC(=O)C(C)Oc1ccc(-c2nccc(-c3cccs3)n2)cc1 (centres undefined),-1,0,6,0,1
O=C(NC1CCCC1)C1CCCN(S(=O)(=O)c2cccc3cccnc23)C1 (centres undefined),-1,-2,1,0,0
O=[N+]([O-])c1ccc(CSc2nc3ccccc3o2)cc1,1,1,12*,4,3.6*
CC(C)(C)OC(=O)NNC(=O)c1cccs1,-1,x,2,0,0
SMILES,ssDAF12 agonist,DAX1 inh-1,hgDAF-12 ag,hcDAF-12 act,DAX1 inh-2
CCCCOc1ccc(C(=O)NC2CCCCN(Cc3ccccc3C)C2=O)cc1 (centres undefined),-2,x,1,-4,-4
Cc1cc(NS(=O)(=O)c2ccc(NC(=O)CSc3nc4sc(C)c(C)c4c(=O)n3Cc3ccco3)cc2)nc(C)n1,0,x,-2,-2,1
O=S1(=O)CC(O)C(Nc2ccccc2)C1 (centres undefined),-1,1,-2,-2,0
CC(C)(C)NC(=O)CSc1nc2ccc(NC(=O)CSc3nnc(N)s3)cc2s1,-3,-2,-6,-5,-1
CCOC(=O)C1=C(C)C(c2ccccc2O)NC(=O)N1 (centres undefined),-1,6.0*,0,-2,0
O=C(CSc1nnc(-c2cccc(Cl)c2)n1Cc1ccco1)Nc1ccc2c(c1)OCO2,-2,x,-1,-2,-2
C=CCn1c(SCC(=O)c2ccc(-c3ccccc3)cc2)nnc1-c1ccc(OC)cc1,-2,x,-2,-3,-2
Cc1cc(NC(=O)COC(=O)C2COc3ccccc3O2)no1 (centres undefined),-2,-1,0,-1,-1
CC(NC(=O)c1ccc([N+](=O)[O-])o1)C1CC2CCC1C2 (centres undefined),x,0,x,x,x
COc1ccccc1C1N=C(c2ccccc2C)NO1 (centres undefined),0,0,10*,2,1
CCCCN1CCS(=O)(=O)N(Cc2cn(Cc3ccccc3Br)nn2)C(C(=O)OC)C1 (centres undefined),-1,x,-1,-1,-1
CCC(=O)c1ccc(OCC(=O)Nc2nc(-c3cccnc3)cs2)cc1,0,-2,2,3,1
C=CCN(CC=C)C(=S)NC(=O)/C=C/c1ccc(OC)cc1,1.4*,-1,0,0,0
CC(=O)Nc1ccc2c(c1)Cc1c(F)cccc1-2,0,2,11*,5,4.3*
CCCC1CCC(c2nc(-c3cccnc3)no2)CC1 (centres undefined),-1,4.7*,0,0,1
Cc1ccc(N=C2C(=O)Nc3ccccc32)cc1C,0,-1,-2,-1,0
CCn1c(NC(=O)c2ccccc2)nc2ccccc21,2.3*,x,3,5,-1
CCN(C(=O)COc1cc(=O)n(CC)c2ccccc12)c1cccc(Cl)c1,-1,1,-1,-2,-1
O/N=C(/CCc1ccccc1)c1ccc2c(c1)OCCO2,-1,1,11*,2,3
COc1ccc(S(=O)(=O)Nc2cccc(-c3ccc(N4CCCCCC4)nn3)c2)c(OC)c1,-1,0,4,5,2
S=C(c1ccc(-c2ccccc2Cl)o1)N1CCCCC1,1,1,12*,3,3
COC(=O)C1CC2=C(CCCC2=O)N(Cc2ccccc2)C1=O (centres undefined),-1,-1,-5,-1,1
CC(=O)c1cccc(NC(=S)NC(=O)c2ccc(Cl)cc2)c1,-1,2,9,1,1

# Assay outcomes from PubChem.
